# Experimental data as given in PubChem BioAssay.
# Target: Dickkopf-related protein 1 (Homo sapiens) (UniProt O94907)
# Assay: small molecules binding DKK1 protein – biochemical, small-molecule microarray, 635 nm fluorescence scan, primary screen (AID 1106);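 note: score merges emission near 667 nm with signal to noise over three replicate slides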
# Conditions: higher = more signal
# Chain of Dickkopf-related protein 1 (Homo sapiens) (O94907 whole entry, looked up): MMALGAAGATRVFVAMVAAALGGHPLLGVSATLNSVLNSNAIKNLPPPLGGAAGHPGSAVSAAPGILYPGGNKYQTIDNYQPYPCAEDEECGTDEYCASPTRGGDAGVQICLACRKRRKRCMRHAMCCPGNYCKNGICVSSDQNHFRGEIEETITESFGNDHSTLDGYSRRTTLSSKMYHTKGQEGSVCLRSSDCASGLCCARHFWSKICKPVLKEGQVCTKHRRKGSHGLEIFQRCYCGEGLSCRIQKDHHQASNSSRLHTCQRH
row,SMILES,composite z-score
1,CN(C)C(=O)[C@]1(CCS(=O)(=O)c2ccccc2)N=C(c2ccc(OCCCO)cc2)O[C@@H]1c1ccccc1,-0.323
2,CC(C)OC(=O)CC(=O)CC(O)c1ccc([N+](=O)[O-])cc1 (stereo not given),-0.953
3,CCN(CC)c1ccc(N2CC=CC34O[C@@H]5/C=C\CCC(C)OC(=O)C5[C@H]3C(=O)N(C(C)CO)[C@@H]4C2=O)cc1 (stereo not given in full),0.492
4,Cc1ccc(C(C)CC(O)C2C=CC3C(=O)N(c4ccccc4)C(=O)C3N2Nc2ccc(C#N)cc2)o1 (stereo not given),-0.0435
5,Cc1ccc(F)cc1S(=O)(=O)N[C@@H]1CCN(Cc2cccc3[nH]ccc23)C1,0.236
6,O=C1C2C=CC(C(O)c3ccco3)N(Nc3ccccc3)C2C(=O)N1c1ccccc1 (stereo not given),-0.555
7,CCOC(=O)C1=CCC(c2ccco2)N(S(=O)(=O)c2ccc(C)cc2)C1 (stereo not given),0.49
8,O=C(NCCN1CCOCC1)[C@@H]1c2ccccc2C(=O)N(Cc2ccccc2)[C@H]1c1ccc(CO)cc1,-0.667
9,CCOC(=O)C1=C[C@@H](c2ccccc2)N(S(=O)(=O)c2ccc(C)cc2)[C@H]1c1ccccc1,-0.399
10,COCCOC(=O)N1C(=O)[C@@]2(c3cc(C#Cc4ccc(OC)cc4)ccc31)[C@H](c1ccc(OCCO)cc1)N1[C@H](c3ccccc3)[C@H](c3ccccc3)OC(=O)[C@H]1[C@@H]2C(=O)Nc1nc2ccccc2s1,0.154
11,[N-]=[N+]=Nc1ccccc1C[C@]1(C(=O)O)N=C(c2ccc(OCCCO)cc2)O[C@H]1c1ccccc1N=[N+]=[N-],-0.0824
12,CC=CC(O)C1C=CC2C(=O)NC(=O)C2N1Nc1ccccn1 (stereo not given),0.697
13,CCOC(=O)C1=C[C@@H](C(C)(C)C)N(S(=O)(=O)c2ccc(C)cc2)[C@H]1c1ccccc1,0.743
14,COC(=O)[C@@]1(Cc2ccc(F)cc2)[C@H]2c3cc(C(=O)N4CCCC4)n(CC4CC4)c3C[C@H]2CN1C(=O)c1ccccc1,0.0587
15,CO[C@H]1O[C@H](CO)[C@@H](OC(=O)Nc2ccc(C#N)cc2)[C@@H]2OC(=O)[C@H](Cc3cccc(Br)c3)C/C=C/C[C@@H](Cc3cccc(Br)c3)C(=O)O[C@@H]12,0.336
16,COC(=O)[C@@]1(Cc2ccccc2)[C@H]2c3cc(C(=O)N(C)C)n(CCn4cc([N+](=O)[O-])nc4C)c3C[C@H]2CN1C(=O)c1ccccc1,0.0356
17,Cc1ccc(N2C(=O)c3ccccc3[C@](C)(C(=O)NCc3ccccc3)[C@@H]2c2ccc(CO)cc2)nc1,0.381
18,COC(=O)[C@@]1(Cc2ccc(F)cc2)[C@H]2c3cc(C(=O)N4CCCC4)n(C)c3C[C@H]2CN1C(=O)c1ccccc1,-0.856
19,CC(C)C(=C=CC[C@@H](O)c1cccc(OCCO)c1)C[C@@H](O)c1ccccn1,0.0852
20,O=C(O)[C@H]1C[C@H]2C(=O)N[C@@H](Cc3ccccc3)C(=O)N2[C@H]1c1cccc(OCCO)c1,1.17
21,COc1ccc([Si](C)(C)[C@@H]2[C@@H](CC(=O)N3Cc4ccccc4C[C@H]3CO)O[C@]3(C(=O)N(Cc4ccc(N5CCC5=O)cc4)c4ccccc43)[C@H]2C)cc1,0.644
22,Cc1ccc([C@H]2C(C(=O)O)=C[C@@H](C(C)(C)C)N2S(=O)(=O)c2ccc(C)cc2)cc1,-0.591
23,CN1C(=O)[C@@]2(Cc3ccccc3)N=C(c3ccc(OCCCO)cc3)O[C@H]2c2ccccc21,0.191
24,COCCCNC(=O)[C@@]1(Sc2ccc(C)cc2)CC(=O)N(C(C)C)[C@@H]1c1ccc(CO)cc1I,-1.12
25,CC(C)C(=C=CC[C@@H](O)c1cccc(OCCO)c1)C[C@@H](O)COCc1ccccc1,-0.445
26,COC(=O)[C@@]1(Cc2ccccc2)[C@H]2c3cc(C(=O)N4CCCC4)n(CCSCCO)c3C[C@H]2CN1C(=O)c1ccccc1,-0.78
27,CCOC(=O)C1=C[C@@H](C(C)(C)C)N(S(=O)(=O)c2ccc(C)cc2)[C@H]1c1cccc(Cl)c1,0.0675
28,C=C[C@H](C)[C@H](OC(=O)Nc1ccc(OC)cc1)c1ccc(OCCO)cc1,-1.28
29,C[C@]1(C(=O)O)c2ccccc2C(=O)N(Cc2ccc(OC(F)(F)F)cc2)[C@H]1c1ccc(CO)cc1,-0.656

# Test system: Inhibin beta A chain (activin A)
# Assay: small molecules binding activin A – biochemical, small-molecule microarray, 635 nm fluorescence scan, primary screen (AID 1107);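 note: mouse activin A protein probed at 4.33 µg/mL on printed slides; score merges bound-protein fluorescence near 667 nm with spot signal-to-noise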
# Conditions: INHBA, higher = more signal
row,SMILES,composite z-score
1,COc1cc(NN2C(C(O)c3ccc(I)cc3)C=CC3C(=O)N(c4ccccc4)C(=O)C32)cc(OC)c1OC (stereo not given),0.946
2,CN(C)CCCC[C@@H]1NC(=O)[C@@H]2C[C@H](C(=O)O)[C@H](c3cccc(OCCO)c3)N2C1=O,-0.7
3,CN1C(=O)C2C=CC(C(O)c3cc(C(F)(F)F)cc(C(F)(F)F)c3)N(Nc3ccccc3)C2C1=O (stereo not given),0.0638
4,C=C(/C(=C/C[C@H](OC(=O)c1ccncc1)c1ccccc1OCCO)c1cnc2ccccc2c1)C(C)C,1.72
5,COC(=O)[C@@]1(Cc2ccccc2CN=[N+]=[N-])N=C(c2ccc(OCCCO)cc2)O[C@H]1c1ccccc1,1.13
6,C=CCC(OC(C)=O)[C@@H]1[C@@H](N(Cc2cccc3ccccc23)C(=O)c2ccc(-c3ccccc3)cc2)c2cc(OCCCO)ccc2N1C(=O)c1ccc(-c2ccccc2)cc1 (stereo not given in full),0.967
7,COC(=O)[C@@]1(Cc2ccc(F)cc2)[C@H]2c3cc(C(=O)N(C)C)n(Cc4c(CO)[nH]cc(C)c4=O)c3C[C@H]2CN1C(=O)c1ccccc1,0.693
8,CN(C)C(=O)[C@]1(CCS(=O)(=O)c2ccccc2)N=C(c2ccc(OCCCO)cc2)O[C@@H]1c1ccccc1,0.82
9,CC(C)OC(=O)CC(=O)CC(O)c1ccc([N+](=O)[O-])cc1 (stereo not given),0.527
10,CCN(CC)c1ccc(N2CC=CC34O[C@@H]5/C=C\CCC(C)OC(=O)C5[C@H]3C(=O)N(C(C)CO)[C@@H]4C2=O)cc1 (stereo not given in full),1.5
11,Cc1ccc(C(C)CC(O)C2C=CC3C(=O)N(c4ccccc4)C(=O)C3N2Nc2ccc(C#N)cc2)o1 (stereo not given),0.607
12,Cc1ccc(F)cc1S(=O)(=O)N[C@@H]1CCN(Cc2cccc3[nH]ccc23)C1,0.741
13,O=C1C2C=CC(C(O)c3ccco3)N(Nc3ccccc3)C2C(=O)N1c1ccccc1 (stereo not given),0.781
14,CCOC(=O)C1=CCC(c2ccco2)N(S(=O)(=O)c2ccc(C)cc2)C1 (stereo not given),1.35
15,O=C(NCCN1CCOCC1)[C@@H]1c2ccccc2C(=O)N(Cc2ccccc2)[C@H]1c1ccc(CO)cc1,0.269
16,CCOC(=O)C1=C[C@@H](c2ccccc2)N(S(=O)(=O)c2ccc(C)cc2)[C@H]1c1ccccc1,1.46
17,COCCOC(=O)N1C(=O)[C@@]2(c3cc(C#Cc4ccc(OC)cc4)ccc31)[C@H](c1ccc(OCCO)cc1)N1[C@H](c3ccccc3)[C@H](c3ccccc3)OC(=O)[C@H]1[C@@H]2C(=O)Nc1nc2ccccc2s1,0.598
18,[N-]=[N+]=Nc1ccccc1C[C@]1(C(=O)O)N=C(c2ccc(OCCCO)cc2)O[C@H]1c1ccccc1N=[N+]=[N-],0.884

row,SMILES,composite z-score
1,CC=CC(O)C1C=CC2C(=O)NC(=O)C2N1Nc1ccccn1 (stereo not given),1.25
2,CCOC(=O)C1=C[C@@H](C(C)(C)C)N(S(=O)(=O)c2ccc(C)cc2)[C@H]1c1ccccc1,0.556
3,COC(=O)[C@@]1(Cc2ccc(F)cc2)[C@H]2c3cc(C(=O)N4CCCC4)n(CC4CC4)c3C[C@H]2CN1C(=O)c1ccccc1,0.789
4,CO[C@H]1O[C@H](CO)[C@@H](OC(=O)Nc2ccc(C#N)cc2)[C@@H]2OC(=O)[C@H](Cc3cccc(Br)c3)C/C=C/C[C@@H](Cc3cccc(Br)c3)C(=O)O[C@@H]12,-0.247
5,COC(=O)[C@@]1(Cc2ccccc2)[C@H]2c3cc(C(=O)N(C)C)n(CCn4cc([N+](=O)[O-])nc4C)c3C[C@H]2CN1C(=O)c1ccccc1,0.581
6,Cc1ccc(N2C(=O)c3ccccc3[C@](C)(C(=O)NCc3ccccc3)[C@@H]2c2ccc(CO)cc2)nc1,1.21
7,COC(=O)[C@@]1(Cc2ccc(F)cc2)[C@H]2c3cc(C(=O)N4CCCC4)n(C)c3C[C@H]2CN1C(=O)c1ccccc1,1.21
8,CC(C)C(=C=CC[C@@H](O)c1cccc(OCCO)c1)C[C@@H](O)c1ccccn1,0.139
9,O=C(O)[C@H]1C[C@H]2C(=O)N[C@@H](Cc3ccccc3)C(=O)N2[C@H]1c1cccc(OCCO)c1,0.206
10,COc1ccc([Si](C)(C)[C@@H]2[C@@H](CC(=O)N3Cc4ccccc4C[C@H]3CO)O[C@]3(C(=O)N(Cc4ccc(N5CCC5=O)cc4)c4ccccc43)[C@H]2C)cc1,0.331
11,Cc1ccc([C@H]2C(C(=O)O)=C[C@@H](C(C)(C)C)N2S(=O)(=O)c2ccc(C)cc2)cc1,0.265
12,CN1C(=O)[C@@]2(Cc3ccccc3)N=C(c3ccc(OCCCO)cc3)O[C@H]2c2ccccc21,1.16
13,COCCCNC(=O)[C@@]1(Sc2ccc(C)cc2)CC(=O)N(C(C)C)[C@@H]1c1ccc(CO)cc1I,0.978
14,CC(C)C(=C=CC[C@@H](O)c1cccc(OCCO)c1)C[C@@H](O)COCc1ccccc1,0.198
15,COC(=O)[C@@]1(Cc2ccccc2)[C@H]2c3cc(C(=O)N4CCCC4)n(CCSCCO)c3C[C@H]2CN1C(=O)c1ccccc1,0.964
16,CCOC(=O)C1=C[C@@H](C(C)(C)C)N(S(=O)(=O)c2ccc(C)cc2)[C@H]1c1cccc(Cl)c1,-0.213
17,C=C[C@H](C)[C@H](OC(=O)Nc1ccc(OC)cc1)c1ccc(OCCO)cc1,-0.801
18,C[C@]1(C(=O)O)c2ccccc2C(=O)N(Cc2ccc(OC(F)(F)F)cc2)[C@H]1c1ccc(CO)cc1,0.496
